Bioassay records as filed in PubChem.
HCV inhibitor: blocks hepatitis C virus | Huh7.5.1 HCVcc-Cre infection, luciferase reporter, 44 h | Potency, µM (titrated, usually from 41.8 µM), for inactives: top-dose activity change, negative = inhibition, actives largely listed as inhibitors | 340,000 compounds, 3.4% hits | AID 651820; active means well fitted inhibition curve with a large enough effect; inconclusive means small, poorly fitted or top-dose-only effect, or another doubt; inactive means no such curve, though single readings can be large or run the other way; further: potency means the concentration at half of the fitted maximal effect
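Compounds are dispensed onto cells plated 4 h earlier at 1,000 per well, with HCVcc-Cre virus (about 0.5 moi) added next. Following 44 h of culture, luminescent signal is measured for 15 sec after 15 min with substrate at room temperature.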
LASV entry inh: Lassa virus entry inhibition | Lassa virus pseudotype entry inhibition, cell reporter | AID 540256 | 300,000 compounds, 1.2% hits | Potency, µM (highest dose often 37.9 µM), for the others: at the top dose activity change, negative = inhibition, most hits filed as inhibitors; calls by dose curve; tested in HEK293 cells; further: potency means the concentration at half of the fitted maximal effect; nearly all actives have a fitted effect of over 50% in size
MARV entry inh: inhibitors of Marburg virus binding or cell entry. Marburg virus pseudotyped entry inhibition, cell reporter. Potency, µM (top dose mostly 37.8 µM), for inactives: top-dose activity change, negative = inhibition, hits mostly inhibitors. 300,000 compounds, 1.8% hits; calls by dose curve; tested in HEK293 cells; further: potency means the concentration at half of the fitted maximal effect
HCMV antiviral: human cytomegalovirus inhibition; HFF cells, HCMV-luciferase reporter, 72 h; stronger effect = lower value; activity change, negative = inhibition, % at 57.5 µM; 410,000 compounds, 4.5% hits; in the data active means activity change below about -60%; inconclusive means no clear call, values can overlap the other calls; inactive means above about -39%
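Inhibition of viral replication was scored as loss of reporter luminescence in HFFs infected with HCMV-luciferase (MOI 1 PFU/cell) for 72 h; compounds tested at 2 doses, normalized to buffer and Salinomycin controls.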
Vaccinia Venus: inhibitors of vaccinia virus (Venus reporter); Vaccinia virus Venus reporter expression, fluorescence; Potency, µM (doses to about 36.5 µM), without a hit: top-dose activity change, negative = inhibition, hits mostly inhibitors; 330,000 compounds, 0.46% hits; AID 720580; calls by dose curve; tested in A549 cells; further: potency means the concentration at half of the fitted maximal effect; nearly all actives have a fitted effect of over 30% in size
VACV mCherry inh: vaccinia inhibition (mCherry reporter); Vaccinia virus mCherry reporter infection, fluorescence; Potency, µM (series often up to 36.5 µM), for inactives: top-dose activity change, negative = inhibition, most hits filed as inhibitors; 310,000 compounds, 0.63% hits; calls by dose curve; tested in A549 cells; further: potency means the concentration at half of the fitted maximal effect; nearly all actives have a fitted effect of over 35% in size
* = called active by the depositor; i = inactive; ? = inconclusive; nt = no result shown; [ ] = dose if it differs, or a comment. Only some compounds are listed: those with a hit (about 7.8% of all), similar ones and a draw of the others. On the % scale 0 is the no-effect control and ±100 the full control effect.

SMILES	HCV inhibitor	LASV entry inh	MARV entry inh	HCMV antiviral	Vaccinia Venus	VACV mCherry inh
Fc1ccccc1CNc1ncnc2sccc12	2.24µM*	-28.1%[46.1 µM]	?	-14.5	8.1%	-14.1%
O=C(c1ccccn1)N(Cc1cccs1)C1(C(=O)NC2CCCCC2)CCCCC1	11.2µM*	-13.3%	?	4.6	-7.6%	-4.4%
Fc1cccc(F)c1/C=N/Nc1ccccn1	-5.3%	nt	nt	-31.2	nt	nt
O=C(NCCC1=CCCCC1)C1CCC(CNc2nc(=S)[nH]c3ccccc23)CC1 (configuration not stated)	?	nt	-6.5%[46.1 µM]	-62.4*	-5.5%	?
CC(=O)NCCNc1nc2c(-c3ccc(C)cc3)nnn2c2ccccc12	nt	11.2%[46.1 µM]	12.9%[46.1 µM]	52.6	3.4%	9.2%
CN(C)CCNC(=O)c1cccc(-c2cnc3c(NC=O)cc(-c4ccc(C(=O)N5CCOCC5)cc4)cn23)c1	nt	nt	nt	-64.4*	3.8%	53.3%
COc1cccc(Nc2nc3cc(Cl)c(Cl)cc3nc2-n2nc(C)cc2C)c1	nt	13.2%[46.1 µM]	8.5%[46.1 µM]	5.1	-8.8%	-12.5%
CCn1c2ccccc2c2c3ncc4cccn4c3ccc21	11.2µM*	1.7%[46.1 µM]	13.2%[46.1 µM]	191.7	-11.4%	-29.4%
CC1(C)CC(NC(=O)COc2ccc(Cl)cc2Cl)CC(C)(C)N1	?	nt	-1.2%[46.1 µM]	0.0	2.7%	-2.9%
CCOc1ccc(CCN2C(=S)N([C@@H](CC(C)C)CN3CCCC3CN3C(=S)NC[C@@H]3CC(C)C)C[C@@H]2Cc2ccccc2)cc1 (some centres not stated)	5.62µM*	nt	nt	2.6	-17.9%	i
CN1OC[C@@H]2CN(S(=O)(=O)c3cccc4ccccc34)[C@H](c3ccc(-c4ccccc4)cc3)C[C@@H]21	nt	nt	nt	-7.6	-26.7%	i
COC1CCC(c2nnsc2N2C(=O)C3=C(CCCC3)C2=O)CC1 (configuration not stated)	nt	nt	10.1%[46.1 µM]	nt	nt	nt
COc1ccc2cc(C(=O)Nc3ccccc3)sc(=O)c2c1OC	?	2.0%	11.3%	-32.1	-15.0%	0.1%
Cc1cc(C)n(Cc2cccc(C(=O)NCC3Cc4cccc(-c5ncccn5)c4O3)c2)n1 (configuration not stated)	nt	nt	nt	nt	-3.7%	-5.6%
CC(=O)Nc1cncc(-c2ccccc2F)n1	nt	nt	nt	-95.5*	1.7%	24.0%
CCC(=O)N1[C@H](C(=O)NC2CCCC2)[C@@H](CO)[C@@H]2Cn3c(cccc3=O)[C@@H]21	nt	nt	nt	-6.3	nt	nt
CCn1c(=O)cc(OCC(=O)N2CCCC2)c2ccccc21	8.6%	nt	nt	5.4	1.5%	-3.7%
COc1ccc(NC(=O)CC2C(=O)N(c3ccc(OC)cc3)C(=O)N2CCc2cccs2)cc1 (configuration not stated)	-7.0%	9.2µM*	-19.0%	-34.2	-13.3%	-1.0%
CC1CC(C)CN(C(=O)CNC(=O)c2sc3ccccc3c2Cl)C1 (configuration not stated)	8.91µM*	nt	nt	?	nt	nt
CCC(=O)Nc1ccc(Nc2nc(C)c([N+](=O)[O-])c(Nc3ccc(NC(=O)CC)cc3)n2)cc1	10µM*	?	?	-17.5	-20.5%	-16.8%
COc1ccc(NC(=O)CC2C(=O)N(c3cccc(OC)c3)C(=O)N2CCc2cccs2)cc1 (configuration not stated)	nt	?	1.2%[46.1 µM]	-5.1	3.7%	-10.3%
Cc1ccc(SCC(=O)NNC(=O)c2cncc(Br)c2)cc1	6.3%	-3.8%	?	?	-4.1%	-8.7%
CC1CCC2(CC1)NC(=O)N(CC(=O)Nc1cccc(S(=O)(=O)N3CCOCC3)c1)C2=O (configuration not stated)	-17.3%	nt	nt	0.0	-3.6%[7.34 µM]	-0.2%[7.34 µM]
CC(C)C[C@H](NC(=O)c1nc[nH]c1C(=O)N[C@@H](CC(C)C)C(=O)OC(C)(C)C)C(=O)OCc1ccccc1	-24.0%[8.37 µM]	nt	nt	-101.1*	-20.6%	-21.9%
CN(C)c1nc(OCCNC(=O)Nc2ccccc2)nc(N2CCOCC2)n1	?	nt	0.6%	-14.9	-21.2%	-11.4%
CCN(CC(=O)Nc1cc(Cl)ccc1C)C(=O)C1CCCCC1	8.9%	3.4%	?	-61.1*	-2.8%	2.5%
CCCCC(C(=O)NC1CCCC1)N(Cc1ccccc1)C(=O)c1snc(C(N)=O)c1N (configuration not stated)	?	?	?	-60.8*	-4.0%	i
CCCCc1c(-c2ccccc2Br)ncn1CCc1ccccc1OC	nt	nt	nt	-93.4*	-19.6%	-13.5%
